The nature of test [1]: qHTS Assay for Lipid Storage Modulators (AID 1519; calls by dose curve; on activity change, negative = inhibition: on the % scale 0 is the no-effect control and ±100 the full control effect). As to conditions: Drosophila S3 cells, BODIPY lipid droplet/cell ratio, laser cytometry, cells loaded with oleic acid; for activity change, negative = inhibition: at 57.5 µM (top of the series). In short, it runs like this: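 Cells seeded at 5,000 per well were treated with compounds over a concentration series and loaded with oleic acid (400 uM, as added). Lipid droplet fluorescence (488 nm excitation, 500-530 nm channel) was read by laser-scanning cytometry and normalized to 20 uM Triacsin C.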

Test [2] concerns the target ATP-dependent 6-phosphofructokinase (Trypanosoma brucei brucei) (UniProt O15648). As to the kind of experiment: qHTS Assay to Find Inhibitors of T. brucei phosphofructokinase: hit validation (AID 492961). Further: on the % scale 0 is the no-effect control and ±100 the full control effect. As to conditions: T. brucei PFK, ADP-Glo luminescence; series mostly up to 24.3 µM. In short, it runs like this: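 Luminescence from ADP-Glo reports ADP generated as T. brucei PFK (1.25 nM) phosphorylates 0.5 mM fructose-6-phosphate using 0.1 mM ATP. Reactions ran 45 min at room temperature, pH 8.0.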
A general note: Quantitative high-throughput screening tests each substance at several concentrations.

For test [3], the target named is Ubiquitin carboxyl-terminal hydrolase 1 (Homo sapiens) (UniProt O94782). Put plainly: Inhibitors of USP1/UAF1: Pilot qHTS (AID 504865).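 Further: rhodamine fluorescence freed from ubiquitin-rhodamine substrate followed over time; top concentration of the series differs between compounds; on the % scale 0 is the no-effect control and ±100 the full control effect; nearly all actives have a fitted effect of over 35% in size.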 The note with it: purified USP1/UAF1, Ub-rhodamine cleavage fluorescence; series mostly up to 114 µM. In short, it runs like this:
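In 50mM HEPES pH 7.8 containing 0.5mM EDTA, 1mM TCEP, 0.1 mg/ml BSA and 0.01% Tween-20, 1nM USP1/UAF1 is exposed to compound for 15 min, then Ub-Rho (150nM final) is added and fluorescence is read over time.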

The target in test [4] is Luciferin 4-monooxygenase (Photinus pyralis) (UniProt P08659). Put plainly: Biochemical firefly luciferase enzyme assay for NPC (AID 624030).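 Further: purified P. pyralis luciferase at 10 nM with luciferin and ATP substrate; 0% = DMSO and -100% = full luciferase inhibition by PTC124 control; nearly all actives have a fitted effect of over 70% in size.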 As to conditions: purified P. pyralis luciferase, luminescence, 5 min; series mostly up to 24.9 µM. In short, it runs like this: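 Purified P. pyralis luciferase at 10 nM in 50 mM Tris Acetate (final), luminescence read within 5 minutes of enzyme addition to compounds. Activity normalised to PTC124 versus DMSO; concentration-response curves classed by r2, magnitude and activity.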

Test [5] in a line: qHTS profiling for inhibitors of Plasmodium falciparum proliferation (AID 504749).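 Further: 0% = DMSO vehicle and full inhibition = artemisinin control; nearly all actives have a fitted effect of over 60% in size.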 As to conditions: P. falciparum in erythrocytes, SYBR Green DNA, 72 h, at 28.7 µM (top of the series). Put shortly: (§1)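 Readout was DNA-dye fluorescence from lysed cultures, ex 485/em 535 nm. Parasitized red cells had grown 72 h with compound; data scaled between 0.29 uM artemisinin and DMSO wells and corrected using vehicle-only plates.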

In another test the test system is 3D7. The test is described as above. The note with it: P. falciparum in erythrocytes, SYBR Green DNA, 72 h; series mostly up to 12.8 µM. Put shortly:
as §1

A further test deals with C2A. The test is described as above. As to conditions: P. falciparum in erythrocytes, SYBR Green DNA, 72 h; series mostly up to 12.8 µM. In short, it runs like this: as §1
The next test relates to CP201. Described as above. The note with it: P. falciparum in erythrocytes, SYBR Green DNA, 72 h; series mostly up to 12.8 µM. In short, it runs like this:
as §1

The test system of a further test is CP211. Described as above. The note with it: P. falciparum in erythrocytes, SYBR Green DNA, 72 h; series mostly up to 12.8 µM. In short, it runs like this:
as §1

Another test concerns CP237. The test is described as above. As to conditions: P. falciparum in erythrocytes, SYBR Green DNA, 72 h; series mostly up to 12.8 µM. Put shortly: as §1
A further test has as its system CP252. The test is described as above. As to conditions: P. falciparum in erythrocytes, SYBR Green DNA, 72 h; series mostly up to 12.8 µM. In short, it runs like this: as §1
The next test relates to CP262. The description is as above. As to conditions: P. falciparum in erythrocytes, SYBR Green DNA, 72 h; series mostly up to 12.8 µM. Put shortly:
as §1

A further test relates to CP268. Described as above. The note with it: P. falciparum in erythrocytes, SYBR Green DNA, 72 h; series mostly up to 12.8 µM. Put shortly:
as §1

A further test concerns CP305. Described as above. The note with it: P. falciparum in erythrocytes, SYBR Green DNA, 72 h; series mostly up to 12.8 µM. In short, it runs like this:
as §1

In a further test the test system is CP315. The description is as above. As to conditions: P. falciparum in erythrocytes, SYBR Green DNA, 72 h; series mostly up to 12.8 µM. Put shortly: as §1
A further test has as its system CP329. Described as above. The note with it: P. falciparum in erythrocytes, SYBR Green DNA, 72 h; series mostly up to 12.8 µM. In short, it runs like this:
as §1

The next test relates to HB3. Described as above. As to conditions: P. falciparum in erythrocytes, SYBR Green DNA, 72 h; series mostly up to 12.8 µM. In short, it runs like this:
as §1

The next test has as its system JCK. The test is described as above. The note with it: P. falciparum in erythrocytes, SYBR Green DNA, 72 h; series mostly up to 12.8 µM. In short, it runs like this: as §1
In another test the test system is PAD. The description is as above. As to conditions: P. falciparum in erythrocytes, SYBR Green DNA, 72 h; series mostly up to 12.8 µM. In short, it runs like this: as §1
The subject of a further test is PC49. The test is described as above. As to conditions: P. falciparum in erythrocytes, SYBR Green DNA, 72 h; series mostly up to 12.8 µM. In short, it runs like this:
as §1

Where [6] appears, read: measured here: cell count channel max response.
Where [7] appears, read: measured here: lipid channel max response.

Records with an inconclusive call do not appear. The source made the active and inactive calls. Unless noted, the call rests on the fitted dose curve; in most records, active means well fitted curve in the direction sought with a large enough effect; inconclusive means small, poorly fitted or top-dose-only effect, or another doubt; inactive means no such curve, though single readings can be large; an effect the other way counts as inactive or inconclusive.

ATP-dependent 6-phosphofructokinase (Trypanosoma brucei brucei), sequence (O15648 whole entry, looked up): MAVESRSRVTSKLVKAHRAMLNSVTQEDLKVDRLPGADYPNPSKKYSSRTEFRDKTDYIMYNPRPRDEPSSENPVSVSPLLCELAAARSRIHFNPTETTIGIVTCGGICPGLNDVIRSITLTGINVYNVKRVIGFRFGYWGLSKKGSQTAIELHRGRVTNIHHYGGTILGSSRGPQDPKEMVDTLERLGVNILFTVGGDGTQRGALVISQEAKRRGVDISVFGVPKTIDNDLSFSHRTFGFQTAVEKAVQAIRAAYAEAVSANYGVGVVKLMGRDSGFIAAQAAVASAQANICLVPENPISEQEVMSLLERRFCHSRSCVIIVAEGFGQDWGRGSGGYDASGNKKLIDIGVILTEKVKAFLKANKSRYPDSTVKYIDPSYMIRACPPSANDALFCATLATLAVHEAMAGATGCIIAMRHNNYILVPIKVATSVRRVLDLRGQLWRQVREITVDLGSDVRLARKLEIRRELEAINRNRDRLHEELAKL
Luciferin 4-monooxygenase (Photinus pyralis), sequence (P08659 whole entry, looked up): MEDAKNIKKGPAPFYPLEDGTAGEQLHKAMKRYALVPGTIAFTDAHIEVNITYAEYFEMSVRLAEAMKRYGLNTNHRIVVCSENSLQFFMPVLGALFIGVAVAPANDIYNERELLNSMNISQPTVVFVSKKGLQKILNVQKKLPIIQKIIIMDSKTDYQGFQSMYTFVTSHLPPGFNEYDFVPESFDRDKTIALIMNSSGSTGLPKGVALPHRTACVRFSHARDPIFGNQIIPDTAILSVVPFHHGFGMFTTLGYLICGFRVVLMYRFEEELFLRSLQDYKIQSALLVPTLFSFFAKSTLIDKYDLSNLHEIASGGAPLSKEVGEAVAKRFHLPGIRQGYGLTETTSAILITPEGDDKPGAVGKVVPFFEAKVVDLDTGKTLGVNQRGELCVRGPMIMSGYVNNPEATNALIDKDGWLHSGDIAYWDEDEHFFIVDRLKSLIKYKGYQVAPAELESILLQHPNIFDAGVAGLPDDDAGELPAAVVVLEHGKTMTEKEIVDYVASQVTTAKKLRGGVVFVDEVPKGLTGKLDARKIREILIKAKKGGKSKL
Ubiquitin carboxyl-terminal hydrolase 1 (Homo sapiens), sequence (O94782 whole entry, looked up): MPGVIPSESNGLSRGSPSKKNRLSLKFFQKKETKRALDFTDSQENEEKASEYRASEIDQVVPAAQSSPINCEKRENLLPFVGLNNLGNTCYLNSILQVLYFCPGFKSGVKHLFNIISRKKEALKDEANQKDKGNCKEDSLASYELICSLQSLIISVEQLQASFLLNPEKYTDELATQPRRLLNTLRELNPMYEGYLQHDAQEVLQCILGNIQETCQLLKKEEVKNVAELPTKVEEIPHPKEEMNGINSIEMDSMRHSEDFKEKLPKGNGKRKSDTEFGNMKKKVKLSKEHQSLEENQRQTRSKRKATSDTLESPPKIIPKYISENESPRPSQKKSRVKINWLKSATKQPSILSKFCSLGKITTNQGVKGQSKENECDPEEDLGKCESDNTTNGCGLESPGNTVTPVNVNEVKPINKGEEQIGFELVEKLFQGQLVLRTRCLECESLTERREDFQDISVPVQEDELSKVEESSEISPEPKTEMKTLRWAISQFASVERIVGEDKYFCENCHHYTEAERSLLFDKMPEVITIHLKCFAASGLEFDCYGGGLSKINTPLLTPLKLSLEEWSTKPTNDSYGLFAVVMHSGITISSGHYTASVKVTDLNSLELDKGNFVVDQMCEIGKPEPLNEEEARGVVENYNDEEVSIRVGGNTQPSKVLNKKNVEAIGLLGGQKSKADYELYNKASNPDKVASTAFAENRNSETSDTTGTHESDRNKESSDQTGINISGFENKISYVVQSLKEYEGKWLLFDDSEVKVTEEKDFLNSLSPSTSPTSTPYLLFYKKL

As for `CC(=O)N[C@H](CC(C)C)C(=O)O`, the activity change, negative = inhibition in test [1] is 6.38% (inactive). The results for the max response in [1] (setting [6]) and in test [1] (setting [7]) were 8.9% and 16.6%, respectively. The molecule was classed as inactive in test [2]. Further, the Potency entry (in [3]; in test [4]; in the test with 3D7; with C2A; in the test with CP201; with CP211) was “inactive” each time. For the same molecule, the Potency entry in the test with CP237, in the test on CP252, in the test on CP262, with CP268, with CP305 and with CP315 was “inactive” each time. For the same molecule, the Potency result in the test on CP329, in the test with HB3, in the test with JCK, in the test on PAD and in the test with PC49 was “inactive” throughout. For the same molecule, the activity, negative = inhibition is -8.85% (inactive) in [5] (parasite line A) and 9.6% (inactive) in [5] (parasite line B).
For `NCC1CCC(N)C(O[C@@H]2C(O)[C@H](O[C@H]3OC(CO)C(O)C(N)C3O)[C@@H](N)C[C@H]2N)O1` (stereo partly specified), in test [1], the activity change, negative = inhibition is 9.66% (inactive). Besides, the max response was determined as 28.1% in test [1] (setting [6]) and 44.9% in [1] (setting [7]). For the same molecule, in test [2], the outcome was inactive. Moreover, the Potency entry (in test [3]; in test [4]; with 3D7; with C2A; in the test with CP201; with CP211) was “inactive” in each case. The Potency entry in the test on CP237, in the test with CP252, with CP262, in the test with CP268, in the test with CP305 and in the test with CP315 was “inactive” throughout. Besides, the Potency result in the test with CP329, with HB3, with JCK, in the test on PAD and in the test with PC49 was “inactive” in each case. In addition, the activity, negative = inhibition in [5] (parasite line A) was 7.73% (inactive); in test [5] (parasite line B), 10.2% (inactive).
`CC(C)=CCC[C@](C)(O)C1CC=C(C)CC1` (stereo partly specified): the activity change, negative = inhibition in test [1] was 6.04% (inactive). Further, the figures for the max response in test [1] (setting [6]) and in test [1] (setting [7]) were -2.85% and 4.12%, respectively. Besides, the molecule was called inactive in test [2]. For the same molecule, the Potency entry (in test [4]; with 3D7; in the test on C2A; with CP201; in the test on CP211; in the test on CP237) was “inactive” each time. In addition, the Potency result in the test on CP252, in the test on CP262, with CP268, with CP305, in the test with CP315 and in the test with CP329 was “inactive” in each case. Also, the Potency entry in the test with HB3, in the test with JCK, with PAD and with PC49 was “inactive” in each case. In addition, the figures for the activity, negative = inhibition in test [5] (parasite line A) and in test [5] (parasite line B) were -5.22% (inactive) and 7.19% (inactive), respectively.
Take `CCCC(=O)O[C@]1(C(=O)CO)CCC2[C@@H]3CCC4=CC(=O)CC[C@]4(C)C3C(O)C[C@]21C` (stereo partly specified): the activity change, negative = inhibition in test [1] was 9.93% (inactive). For the same molecule, the max response amounted to 7.86% in [1] (setting [6]) and 23.2% in test [1] (setting [7]). In test [2], the result was inactive. Also, the Potency result (in test [3]; in [4]; with 3D7; with C2A; with CP201; with CP211) was “inactive” each time. Further, the Potency entry in the test with CP237, with CP252, with CP262, in the test on CP268, with CP305 and with CP315 was “inactive” each time. In addition, the Potency entry in the test with CP329, in the test on HB3, with JCK, in the test with PAD and in the test on PC49 was “inactive” throughout. For the same molecule, the activity, negative = inhibition is 6.2% (inactive) in test [5] (parasite line A) and 17.5% (inactive) in [5] (parasite line B).

(Values after PubChem BioAssay (NCATS).)
